# Compounds with a hit are over-represented: about 8.1% of the library has one in this group of screens.
# PINK1 expr mod: changes PINK1 expression. Potency, µM (series often up to 76.6 µM), actives largely listed as activators. actives 0.2% (n = 410,000). AID 624263. PINK1 immunofluorescence, high-content cytometry, 24 h; active = well fitted activation curve with a large enough effect; inconclusive = small, poorly fitted or top-dose-only effect; cell line not stated here; note: nearly all actives have a fitted effect of over 65% in size
#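 Stable cell line, 250 cells/well, 12 h attachment; compounds pinned at 5 concentrations, 24 h; CCCP control. Fixed with nuclear dye, primary antibodies 12 h at 10 degrees C, secondary plus cell stain; laser-scanning cytometer read.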
# Epigenetic derep: derepresses silenced GFP reporter in murine cells | murine LDR cells, GFP reporter derepression, 30 h | Potency, µM (highest dose often 53.9 µM), usual class: activators | actives 0.2% (n = 280,000); note: nearly all actives have a fitted effect of over 60% in size
#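 Reporter derepression read as number of fluorescent GFP-positive objects, 20-120 um in size, counted by laser-scanning cytometer. Mouse LDR line with an epigenetically silenced CMV-GFP locus; compound incubation 30 h, 37 C.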
# VP16 counter: inhibits Gal4-VP16 luciferase reporter, ROR gamma counter-screen. actives 3.5% (n = 310,000). Drosophila S2 Gal4-VP16 UAS-luciferase, luminescence, 20 h. Potency, µM (top dose mostly 53.6 µM), usual class: inhibitors. AID 2546;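 note: Gal4-VP16 expression switched on by copper sulfate through the metallothionein promoter; nearly all actives have a fitted effect of over 50% in size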
# Sfp PPTase inh: inhibitors of Bacillus subtilis Sfp phosphopantetheinyl transferase. Q9F4F7. Biochemical Sfp PPTase activity, qHTS. Potency, µM, hits mostly inhibitors. actives 3.5% (n = 310,000). AID 1490;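 note: the enzyme is Sfp with the accession as filed and its product quenches rhodamine fluorescence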
#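 Step 1, compound plus 15 nM Sfp-PPTase, 15 min, room temperature. Step 2, add rhodamine-CoA (5 uM) and BHQ-2-YbbR (12.5 uM). Step 3, read 525/598 nm fluorescence at 0 and 30 min.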
# ClpP mod: qHTS Assay for Activators of ClpP; purified B. subtilis ClpP, FRET peptide cleavage, 20 min; Potency, µM (top dose mostly 57.5 µM); actives 1.9% (n = 340,000); AID 651965, 2013; active = well fitted falling curve with a large enough effect; inconclusive = small, poorly fitted or top-dose-only effect; inactive = no such curve, though single readings can be large or run the other way; note: the source files actives as falling curves though it sought activators and does not explain the sign; nearly all actives have a fitted effect of over 65% in size
# Target sequence (P80244 whole entry, looked up): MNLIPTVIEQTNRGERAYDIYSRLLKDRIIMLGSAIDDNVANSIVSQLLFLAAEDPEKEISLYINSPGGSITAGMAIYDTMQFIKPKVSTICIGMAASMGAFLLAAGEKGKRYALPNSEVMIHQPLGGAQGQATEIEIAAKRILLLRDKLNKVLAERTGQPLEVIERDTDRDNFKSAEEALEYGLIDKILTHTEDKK
#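 ClpP 10 microg/mL final, pH 8 Tris/KCl buffer with BSA, glycerol, Tween-20; compound pinned in; FRET-FV substrate; RT 20 min; Ex320/Em430; ΔFRET vs ADEP 5.8 microM, DMSO, no enzyme.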
# RORg inh: blocks mouse ROR gamma transcriptional activity; actives 5.4% (n = 310,000); AID 2551; P51450; Drosophila S2 Gal4-RORgamma UAS-luciferase reporter, 20 h; Potency, µM (doses to about 53.6 µM), hits mostly inhibitors; note: nearly all actives have a fitted effect of over 60% in size
# Target sequence (P51450 whole entry, looked up, the tested form may be a part): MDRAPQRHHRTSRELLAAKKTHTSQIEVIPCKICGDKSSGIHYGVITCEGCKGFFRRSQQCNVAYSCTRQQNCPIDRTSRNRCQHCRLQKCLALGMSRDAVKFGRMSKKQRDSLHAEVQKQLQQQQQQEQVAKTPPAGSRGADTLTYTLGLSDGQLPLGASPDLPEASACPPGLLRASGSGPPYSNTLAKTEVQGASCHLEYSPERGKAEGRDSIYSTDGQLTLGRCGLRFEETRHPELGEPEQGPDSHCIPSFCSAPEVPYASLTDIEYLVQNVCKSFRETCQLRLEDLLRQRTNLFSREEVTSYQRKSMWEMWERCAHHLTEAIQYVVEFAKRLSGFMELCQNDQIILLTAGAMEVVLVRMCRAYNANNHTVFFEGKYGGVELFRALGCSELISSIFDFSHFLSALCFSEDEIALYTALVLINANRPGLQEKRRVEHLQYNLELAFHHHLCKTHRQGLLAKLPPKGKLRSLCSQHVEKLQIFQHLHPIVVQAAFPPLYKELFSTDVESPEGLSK
#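 Compounds are pin-transferred onto Drosophila Schneider cells expressing a copper-inducible Gal4–ROR gamma transactivation domain fusion. After 1 hr, copper sulfate is added to 700 uM final; luciferase is read 20 hr later.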
# Hits are given with their value; n = inactive; u = inconclusive; x = not tested or not shown; [ ] = remark or other dose. Unless noted, calls come from the whole dose curve; as a rule, active = well fitted curve in the direction sought with a large enough effect; inconclusive = small, poorly fitted or top-dose-only effect, or another doubt; inactive = no such curve, though single readings can be large; an effect the other way counts as inactive or inconclusive.
SMILES,PINK1 expr mod,Epigenetic derep,VP16 counter,Sfp PPTase inh,ClpP mod,RORg inh
Cc1ccc2cc(/C=N/Nc3nc4ccccc4[nH]3)c(Cl)nc2c1,n,n,1.3µM,n,n,4.5µM
CC1(C)OC(=O)C2(Cc3ccccc3N3CCC(c4ccccc4)CC32)C(=O)O1 (stereo not drawn),n,x,x,x,n,x
CCN(CC)S(=O)(=O)c1cccc(C(=O)N/N=C(\C)c2cccs2)c1,n,n,u,n,x,3.5µM
Cc1cc(C)cc(-c2cc3c(c(-c4c(O)c(-c5cc(C)cc(C)c5)cc5c4CCCC5)c2O)CCCC3)c1,x,n,n,n,x,n
Cc1ccc(CNC(=O)C2CCCN(c3nn4cc(-c5ccc(C)cc5)nc4s3)C2)cc1 (stereo not drawn),n,u,x,x,n,x
Cc1ccccc1CN1c2ccccc2-c2nc(SCC(=O)NCc3ccccc3)ncc2S1(=O)=O,n,u,x,x,32µM,x
Cc1ccc(NC(=S)NNC(=O)c2ccc(N3CCOCC3)c([N+](=O)[O-])c2)cc1Cl,u,n,12.6µM,n,n,15.8µM
O=[N+]([O-])c1cc([N+](=O)[O-])c2oc(-c3ccccc3)c(Br)c2c1O,35.5µM,x,n,n,x,u
O=C(c1ccco1)N1CCN(c2nc3c(F)cc(F)cc3s2)CC1,n,n,x,x,n,x
O=C(NCc1ccc(Cl)cc1)c1ccc2c(c1)NC(=O)C(CS(=O)(=O)Cc1ccc(F)cc1Cl)N2 (stereo not drawn),n,u,x,x,n,x
FC(F)(F)c1cc(Nc2ccccc2)nc(-c2ccccn2)n1,n,x,4.5µM,n,n,2µM
Cc1cc(C(=O)CSc2nc3ccccc3o2)c(C)n1CC1CCCO1 (stereo not drawn),n,n,u,n,28µM,n
S=C(Nc1ccccc1)N1CCCCC1,n,n,n,n,n,11µM
COc1ccc(CNC(=O)C2=C(C)C(=O)OC23CCCCC3)cc1,n,n,x,x,n,x
CCn1c(CSc2nc3ccccc3s2)nnc1SCC(=O)c1ccc(Cl)cc1,n,n,n,n,n,n
COc1ccccc1N1CCN(c2nc3ccc(C(=O)c4ccccc4)cc3n3c(C)nnc23)CC1,n,n,x,x,n,x
O=C(c1ccc2c(=O)n(-c3ccccc3)c(=S)[nH]c2c1)N1CCN(c2ccccc2)CC1,n,x,x,x,n,x
Cc1ccc2[nH]c(=O)c(CNC(C)(C)C)cc2c1,n,n,n,5.6µM,14µM,n
CSc1nnc(CNS(=O)(=O)c2ccc(F)cc2F)n1-c1ccccc1C,n,x,x,x,x,x
COC(=O)c1c(C)[nH]c(-c2csc(N)n2)c1C,n,n,n,44.7µM,x,n
Cc1ccc(-n2cc(CN3CCN(Cc4nccn4C)CC3)c(-c3cccc(C)c3)n2)cc1,n,n,n,n,x,10µM
COc1ccc(-c2ccnc3nc(-n4cccc4)nn23)cc1,n,n,n,n,28µM,u
NC(=S)N/N=C\c1ccc(-c2cccc(Cl)c2Cl)o1,n,n,1.1µM,n,n,0.89µM
CCN(C(=O)COC(=O)C1=COCCO1)c1c(N)n(Cc2ccccc2)c(=O)[nH]c1=O,n,x,x,x,14µM,x
Cc1onc(-c2ccccc2)c1C(=O)N/N=C/c1cccs1,n,n,u,n,n,u
SMILES,PINK1 expr mod,Epigenetic derep,VP16 counter,Sfp PPTase inh,ClpP mod,RORg inh
O=C(CCc1ccccc1)Nc1nnc(-c2ccc3c(c2)CCCC3)o1,n,n,u,n,n,14µM
CN1CCN(c2ncc3nc(CCc4ccccc4)c(=O)n(Cc4cccs4)c3n2)CC1,n,x,n,28µM,x,n
COc1cc(C(c2c(C)[nH][nH]c2=O)c2c(C)[nH][nH]c2=O)ccc1OCc1ccc([N+](=O)[O-])cc1,n,n,u,n,n,6.31µM
CCCCNCCOCCSc1ccc(Cl)cc1,n,n,n,n,n,n
CCOC(=O)c1ccc(NS(=O)(=O)c2ccc3c(c2)CCN3C(=O)CC)cc1,n,n,x,x,n,x
CCOc1ccc(N(CC)C(=O)CSc2n[nH]c(-c3ccccc3)n2)cc1,n,n,x,x,n,x
Cc1cccc(C(=O)Nc2nnc(-c3ccc(C(C)(C)C)cc3)s2)c1,n,n,n,n,n,14µM
Cc1ccc(NC(=O)CSc2nc3c(oc4ccccc43)c(=O)n2-c2ccc(F)cc2)c(C)c1,n,n,x,x,n,x
O=C(Nc1ccccc1-c1nnc(SCc2ccc(Cl)cc2)o1)c1ccccc1,n,n,n,n,10µM,u
CC(=O)Nc1ccc(C)c(NC(=S)Nc2ccc(F)cc2)c1,n,n,n,n,n,n
COc1cc(/C=C/C(=O)OCC(=O)N2CCc3ccccc32)cc(OC)c1OC,n,x,x,x,n,x
CC(=O)c1c(COC(=O)c2ccncc2)nc2ccccc2[n+]1[O-],n,n,u,n,n,11µM
COc1cccc(C(=O)/C=C/Nc2ccc(S(=O)(=O)Nc3ccc(C(C)=O)cc3)cc2)c1,n,n,n,n,n,u
Cc1c(/C=N/NC(=O)C2(O)c3ccccc3-c3ccccc32)cnn1C,n,n,n,n,n,n
CCC(=O)N1CCc2cc(S(=O)(=O)NCCC(=O)NCc3ccc(OC)cc3)ccc21,n,n,x,x,n,x
COc1ccc(CNC(=O)Cc2c(C)c3c(cc(C)c4c(C)coc43)oc2=O)cc1,n,n,x,x,u,x
CCOc1ccc(N2CC(c3nc4ccccc4n3CCCOc3ccccc3)CC2=O)cc1 (stereo not drawn),n,n,x,x,n,x
Cc1c(C(=O)NCc2ccc3c(c2)OCCO3)sc(=O)n1Cc1ccc2c(c1)OCO2,n,x,x,x,n,x
COc1cc([N+](=O)[O-])c(OC)cc1SCc1n[nH]c(=S)n1-c1ccc(C)cc1,n,n,n,n,n,2.2µM
Cc1ccc(NC(=O)c2cc(NC(=O)c3ccco3)ccc2N2CCOCC2)cc1,n,n,n,n,n,n
COc1ccc(OC)c(-n2c(-c3ccc(O)cc3O)n[nH]c2=S)c1,n,n,n,89µM,x,u
O=C(Nc1nccs1)c1ccc(-c2ccc(F)c(Cl)c2)o1,n,x,u,u,n,7.9µM
CCCNC(=O)c1nnsc1S(=O)c1ccc(Cl)cc1 (stereo not drawn),n,n,4µM,20µM,x,1.1µM
Cc1nc2ccccc2n1CCc1ccccc1,n,n,n,n,x,11µM
CN(Cc1ccco1)c1ccnc(-c2cccnc2)n1,n,x,n,n,x,n
c1cc(Nc2ncnc3sc4c(c23)CCC4)ccn1,n,n,n,n,n,n
O=C(O)Cc1sc(-c2ccc(Cl)cc2)nc1-c1ccccc1,n,n,n,n,n,n
Cc1ccc(CN2CCCn3nc(C(=O)NC(C)C)cc3C2=O)cc1,n,n,x,x,n,x
CCc1ccc(NC(=S)N2CCCCCCC2)cc1,n,n,u,n,x,5.6µM
O=[N+]([O-])c1cc(CN2CCN(c3ccccc3)CC2)c(O)c2ncccc12,n,u,n,n,x,0.11µM

# Bioassay records deposited in PubChem by National Center for Advancing Translational Sciences (NCATS).
